# Test results published in PubChem BioAssay (NCI).
# Compounds without any hit were thinned out: in the full panel of roughly 83,000, 20% have a hit.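 Each cell line was grown in a 96-well plate and treated with one concentration of compound for 48 hours. Values below 10 were considered active.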 Values without a mark were called inactive. Active and inactive are the calls of the source.
# Tests used:
# Assay in all cases: NCI-60 one-dose screen, 48 h (100 = growth as untreated, 0 = no growth, -100 = all killed)
# Conditions in all cases: 10 µM unless noted
# NCI-H23 lung = tested on: NCI-H23 lung
# NCI-H226 lung = tested on: NCI-H226 lung
# NCI-H322M lung = tested on: NCI-H322M lung
# HOP-62 NSCLC = tested on: HOP-62 NSCLC
# NCI-H460 lung = tested on: NCI-H460 lung
# HOP-92 NSCLC = tested on: HOP-92 NSCLC
# NCI-H522 lung = tested on: NCI-H522 lung
# A549/ATCC NSCLC = tested on: A549/ATCC NSCLC
# 786-0 renal = tested on: 786-0 renal
# COLO 205 colon = tested on: COLO 205 colon
Compound,growth (NCI-H23 lung),growth (NCI-H226 lung),growth (NCI-H322M lung),growth (HOP-62 NSCLC),growth (NCI-H460 lung),growth (HOP-92 NSCLC),growth (NCI-H522 lung),growth (A549/ATCC NSCLC),growth (786-0 renal),growth (COLO 205 colon)
CN1CCN(c2ccc(Nc3nc(NCCCNS(=O)(=O)c4ccc(Cl)cc4)c4sccc4n3)cc2)CC1,65%,99.6%,33.7%,52.5%,7.38% (active),49.4%,-65.8% (active),21.9%,-43.2% (active),-38.3% (active)
CCCCCCN1C=C/C(=C\C(=O)n2ccc3ccccc32)c2ccccc21,9.61% (active),52.9%,93.5%,89.6%,87.7%,82.6%,57.7%,84.3%,86.6%,87.3%
C#CCOc1cccc(-c2nc(N)nc(Nc3ccccc3SSc3ccccc3Nc3nc(N)nc(-c4cccc(OCC#C)c4)n3)n2)c1,-6.17% (active),1.74% (active),80.9%,-63.2% (active),-15.7% (active),87.6%,79.8%,-39.7% (active),96.9%,114%
CN1CCN(c2ccc(Nc3nc(NCCCNS(=O)(=O)c4ccccc4)c4sccc4n3)cc2)CC1,90.6%,111%,80.3%,105%,36.9%,59.2%,44.8%,62%,7.25% (active),49.2%
CNc1sc(S(=O)(=O)NC)nc1S(=O)(=O)c1ccc(C)cc1,102%,92.5%,96.4%,99.4%,109%,84.9%,94.5%,98.8%,99.4%,112%
COc1ccc(-c2c3c(cn2Cc2cccc(OC)c2)-c2oncc2CCC3)cc1,105%,85%,103%,102%,98.9%,74.2%,96.3%,98.9%,103%,95.2%
CCCN1C=C/C(=C\C(=O)n2ccc3ccccc32)c2ccccc21,72.9%,75.1%,80.2%,94.6%,94.5%,47.9%,78.4%,84.9%,103%,96.4%
N#Cc1nc(-c2ccccc2)oc1N1CCC(C2(C(F)(F)F)N=N2)CC1,91.6%,97%,107%,113%,102%,90.1%,96.8%,99.8%,101%,103%
COc1ccc([C@@H]2C(=O)N(c3cc(OC)c(OC)c(OC)c3)[C@H]2c2ccc(OC)c(O)c2)cc1,28.9%,60.2%,42.7%,31.3%,4.83% (active),25.1%,-39.4% (active),29%,6.33% (active),-79.3% (active)
O=C(/C=C/C=C/c1csc(Br)n1)NO,103%,103%,99.4%,112%,92.2%,129%,79.1%,93.5%,101%,110%
CC1CCN(CC(=O)Nn2c(COc3ccccc3)nc3ccccc3c2=O)CC1,91.7%,84.6%,95.4%,91.9%,90.6%,96.2%,75.4%,90.9%,99%,84.1%
O=C1[C@@H]2Cc3c([nH]c4ccccc34)[C@H](c3ccc(Cl)cc3)N2C(=O)CN1C1CCN(Cc2ccccc2)CC1,74.1%,70.5%,59.2%,75.7%,34.4%,41.4%,84.6%,38.8%,68.1%,53.4%
CN(C)S(=O)(=O)c1ccc(-c2nc(C(Cl)Cl)nc3cc(-c4ccccc4)nn23)cc1,85%,96%,99%,70.7%,89%,79%,89.6%,82.6%,90.6%,69.5%
O=C1[C@H]2Cc3c([nH]c4ccccc34)[C@H](c3ccc(Br)cc3)N2C(=O)CN1C1CCN(CC2CCCCC2)CC1,83.5%,92.5%,92.8%,82.2%,54.1%,77.2%,83.6%,79.4%,83.4%,81.3%
O=S(=O)(Oc1ccc(-c2cn3ccoc3n2)cc1)C1CCCCC1,102%,86.7%,101%,105%,100%,99.9%,87.9%,99.4%,100%,103%
Brc1ccc2[nH]cc(-c3nn4cc(-c5nccs5)nc4s3)c2c1,31.2%,50.5%,51.5%,12.8%,-45.3% (active),-28.1% (active),67.6%,4.76% (active),-74.5% (active),11%
Cc1ccc(/C(N)=N/C(N)=N/c2nc3ccccc3s2)cc1,48.9%,63.2%,91.3%,-42.4% (active),75.7%,122%,100%,19.6%,109%,120%
COc1ccc2c(c1)c(/C=N/Nc1ccnc3cc(Cl)ccc13)cn2C,-80.5% (active),-52.3% (active),-95.1% (active),-81.1% (active),-79.1% (active),-81.7% (active),-65.4% (active),-69.7% (active),-81.3% (active),-86.6% (active)
Cc1[nH]c(C(=O)Nc2ccccc2OCc2cccc(C(=O)NCCN)c2)cc1Cl,102%,101%,92.9%,103%,100%,84.5%,95%,95.2%,81%,102%
CS(=O)(=O)c1nccc(-c2c(-c3cccc(OCc4ccc(Cl)c(C(F)(F)F)c4)c3)nc3sccn23)n1,39.4%,23.6%,86.1%,32%,55.6%,73.9%,80.1%,106%,106%,105%
COc1ccc(/C=N/N=C(/c2ccccc2)c2ccc3nc(-c4ccc(Cl)cc4)[nH]c3c2)cc1,91.1%,77%,84.3%,99.3%,90%,106%,72.9%,75.1%,76.9%,72%
COc1ccc(CC(C)=C(c2ccc(OCCN3CCCC3)cc2)c2ccc(OCCN3CCCC3)cc2)cc1,-82.4% (active),-69.2% (active),-75.7% (active),-66% (active),-62.3% (active),-82.4% (active),-86% (active),-68.2% (active),-79.3% (active),-61% (active)
NC1=NC2(CCCC2)N(c2ccc(S(=O)(=O)Nc3nccs3)cc2)C(N)=N1,101%,100%,103%,110%,102%,113%,102%,104%,105%,113%
C#Cc1cc(C(=O)Nc2ccc(CNCCN3CCOCC3)c(C(F)(F)F)c2)ccc1C,92.2%,95.4%,98.3%,102%,101%,68.7%,89.6%,87.7%,80.7%,105%
Cc1cc(NS(=O)(=O)c2ccc(NC(=O)CSc3nc4ccccc4c(=O)n3-c3ccccc3)cc2)no1,92.2%,93.4%,83.9%,98.5%,108%,88.6%,91.9%,101%,104%,106%
Cc1ccc([C@H]2c3[nH]c4ccccc4c3C[C@H]3C(=O)N(CCCCCCC(=O)NO)CC(=O)N23)s1,77.6%,94%,67.4%,68%,57.3%,51.2%,41.1%,85.5%,89.3%,67.9%
